According to PubChem BioAssay (NCI):
About 83,000 compounds went through this panel and 20% of them were active in at least one assay; those are over-represented in the sample as a whole.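 The test compound was applied at a single concentration to cells in 96-well plates for 48 hours, and percent growth was recorded.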 The source made the active and inactive calls. How the source made its calls: active means growth percent below 10; inactive means the rest.

Columns and labels:
Test in all cases: NCI-60 one-dose screen, 48 h (100 = growth as untreated, 0 = no growth, -100 = all killed)
Settings in all cases: 10 µM unless noted
T-47D breast = system: T-47D breast
BT-549 breast = system: BT-549 breast
MDA-MB-435 melanoma = system: MDA-MB-435 melanoma
SW-620 colon = system: SW-620 colon
MCF7 breast = system: MCF7 breast
HCT-116 colon = system: HCT-116 colon
HCC-2998 colon = system: HCC-2998 colon
KM12 colon = system: KM12 colon

Measured: growth

C/C(Cc1ccc(Cl)cc1)=C(\c1ccc(OCCCN(C)C)cc1)c1ccc(OC(=O)Cc2ccccc2)cc1
inactive: T-47D breast 71.3% | BT-549 breast 117% | MDA-MB-435 melanoma 107% | SW-620 colon 108% | MCF7 breast 57.9% | HCT-116 colon 104% | HCC-2998 colon 107% | KM12 colon 94.7%

COc1ccc(/C=C(/c2ccccc2)[N+](=O)[O-])c(OC)c1
active: T-47D breast -6.78% | BT-549 breast -17.7% | MDA-MB-435 melanoma -21.6% | SW-620 colon -71.3% | MCF7 breast 3.58% | HCT-116 colon -42.8% | HCC-2998 colon -71.4% | KM12 colon -32.4%

CNC(C)[C@H]1CCC2C3CC=C4C(=O)[C@@H](NC(=O)C=C(C)C)CC[C@]4(C)C3CC[C@@]21C (some centres undefined)
active: T-47D breast -21% | MDA-MB-435 melanoma -40.6% | SW-620 colon -52% | MCF7 breast -41.8% | HCT-116 colon -30% | HCC-2998 colon -6.4%
inactive: BT-549 breast 35.9% | KM12 colon 10.1%

CC1(C)CC[C@]2(C(=O)N[C@H](CO)Cc3ccccc3)CC[C@]3(C)C(=CC[C@@H]4[C@@]5(C)CCCNC(C)(C)[C@@H]5CC[C@]43C)[C@@H]2C1
inactive: T-47D breast 69.8% | BT-549 breast 89.9% | MDA-MB-435 melanoma 73.4% | SW-620 colon 79.8% | MCF7 breast 83.9% | HCT-116 colon 44.4% | HCC-2998 colon 56% | KM12 colon 96%

COc1ccc2c(c1)CCc1[nH]nc(-c3cc(OC)c(OC)c(OC)c3)c1-2
inactive: T-47D breast 31.3% | SW-620 colon 20.4%
active: BT-549 breast 5.42% | MDA-MB-435 melanoma -30.3% | MCF7 breast 6.38% | HCT-116 colon -3.02% | HCC-2998 colon 5.58% | KM12 colon 7.02%

C=C(CNCCc1ccc(O)cc1)[C@@H]1CC[C@]2(CO)CC[C@]3(C)[C@H](CC[C@@H]4[C@@]5(C)CCC(=O)C(C)(C)[C@@H]5CC[C@]43C)[C@@H]12
inactive: T-47D breast 42.2% | BT-549 breast 79.5% | HCC-2998 colon 17.3%
active: MDA-MB-435 melanoma 2.13% | SW-620 colon -49.8% | MCF7 breast -1.07% | HCT-116 colon -86.1% | KM12 colon 1.19%

O=C(/C=C/c1ccccc1)c1ccc(Nc2nc(Nc3ccc(F)cc3)nc(Nc3ccc(Cl)cc3)n2)cc1
inactive: T-47D breast 62.1% | BT-549 breast 101% | MDA-MB-435 melanoma 95.7% | SW-620 colon 90.4% | MCF7 breast 30.2% | HCT-116 colon 49.6% | HCC-2998 colon 70.8% | KM12 colon 91.6%

Cc1c2ccncc2c(C)c2c1c1cc(CO)ccc1n2C
inactive: BT-549 breast 10.7% | HCC-2998 colon 15.5%
active: T-47D breast -17.1% | MDA-MB-435 melanoma 6.7% | SW-620 colon 1.67% | MCF7 breast 4.26% | HCT-116 colon -22.5% | KM12 colon 9.22%

CC1(C)C(N)=Nc2cc(OCCCN3Cc4ccccc4C3)c(OCC3CC3)cc21
inactive: T-47D breast 45.8% | BT-549 breast 76.5% | MDA-MB-435 melanoma 66.6% | SW-620 colon 87.8% | MCF7 breast 50.4% | HCT-116 colon 49.2% | HCC-2998 colon 11.9% | KM12 colon 84.2%

CCOC(=O)C#Cc1c(C(=O)OCC)nnn1Cc1ccc(C(F)(F)F)cc1
inactive: T-47D breast 31.8% | BT-549 breast 63.1% | MDA-MB-435 melanoma 63.8% | HCT-116 colon 31.1% | HCC-2998 colon 102% | KM12 colon 89.4%
active: SW-620 colon -23.9% | MCF7 breast 1.53%

Cc1c(CC(=S)N2CCOCC2)nnn1-c1cccc(C(F)(F)F)c1
inactive: T-47D breast 103% | BT-549 breast 112% | MDA-MB-435 melanoma 103% | SW-620 colon 99.9% | MCF7 breast 104% | HCT-116 colon 102% | HCC-2998 colon 119% | KM12 colon 105%

N#C/C(=C\c1ccc([N+](=O)[O-])cc1)n1nnc2cc(F)c(F)cc21
inactive: BT-549 breast 77.6% | MDA-MB-435 melanoma 41.1% | MCF7 breast 21.8%
active: T-47D breast -15.2% | SW-620 colon -18.5% | HCT-116 colon -46.4% | HCC-2998 colon -56.2% | KM12 colon 3.75%

O=C(O)c1ccc(-c2ccc(/C=N/Nc3nc(Nc4ccccc4)nc(N4CCCCC4)n3)o2)cc1
active: BT-549 breast -4.12%
inactive: T-47D breast 63.7% | MDA-MB-435 melanoma 83.2% | SW-620 colon 86.6% | MCF7 breast 80.1% | HCT-116 colon 57.8% | HCC-2998 colon 74.7% | KM12 colon 61.7%

N#CSc1c[nH]c2cccc(/C=C/C(=O)/C=C(O)/C=C/c3cccc4[nH]cc(SC#N)c34)c12
active: T-47D breast -10.5% | BT-549 breast -23.7% | MDA-MB-435 melanoma -83.8% | SW-620 colon -43% | MCF7 breast -41.6% | HCT-116 colon -92% | HCC-2998 colon -57.8% | KM12 colon -16.9%

CNC(=O)c1ccccc1Nc1nc(Nc2cc(OC)c(OC)c(OC)c2)ncc1Br
active: T-47D breast -25.2% | BT-549 breast -93.5% | MDA-MB-435 melanoma 6.45% | SW-620 colon 5.27% | MCF7 breast 1.48% | HCT-116 colon 1.45% | HCC-2998 colon -32.5% | KM12 colon 7.57%

CC/C=C\CCC/C=C1/C(=O)C=C[C@@H]1C/C=C\CCCC(=O)OC
active: BT-549 breast -25% | MDA-MB-435 melanoma -22.3% | SW-620 colon 3.05% | HCT-116 colon -52.4% | HCC-2998 colon 8.12% | KM12 colon -20.6%
inactive: T-47D breast 34.4% | MCF7 breast 17%

O=C(CCCCCCN1CC(=O)N2[C@H](c3ccc(Cl)cc3)c3[nH]c4ccccc4c3C[C@@H]2C1=O)NO
inactive: T-47D breast 25.9% | BT-549 breast 74.7% | MDA-MB-435 melanoma 43.2% | SW-620 colon 35.4% | MCF7 breast 48% | HCT-116 colon 24.7% | HCC-2998 colon 82.3% | KM12 colon 80.3%

O=C(Nc1ccccc1N1CCCC1=O)c1oc2ccc(F)cc2c1-c1cnn(-c2ccccc2)c1
inactive: T-47D breast 35.4% [50 µM] | BT-549 breast 56.7% [50 µM] | MDA-MB-435 melanoma 62.2% [50 µM] | SW-620 colon 75.4% [50 µM] | MCF7 breast 43.8% [50 µM] | HCT-116 colon 23.8% [50 µM] | HCC-2998 colon 90.5% [50 µM] | KM12 colon 47.4% [50 µM]

O=C(/C=C(O)/C=C/c1cccc2[nH]ccc12)/C=C/c1cccc2[nH]ccc12
inactive: T-47D breast 65% | BT-549 breast 76.4% | SW-620 colon 50.5% | MCF7 breast 16.5% | HCT-116 colon 46.3% | HCC-2998 colon 102% | KM12 colon 95.3%
active: MDA-MB-435 melanoma -2.09%

CN(CCC(=O)c1ccccc1)CCC(=O)c1ccccc1
inactive: T-47D breast 113% | BT-549 breast 79.7% | MDA-MB-435 melanoma 102% | SW-620 colon 99.8% | MCF7 breast 70.2% | HCT-116 colon 93.3% | HCC-2998 colon 93.3% | KM12 colon 98.7%

O=C(Nc1ncccc1OCc1ccccc1)NC1CCCCCC1
inactive: T-47D breast 71% | BT-549 breast 78.2% | MDA-MB-435 melanoma 89% | SW-620 colon 94.9% | MCF7 breast 79.9% | HCT-116 colon 58.2% | HCC-2998 colon 105% | KM12 colon 88.8%

C=C1CC[C@@H]2C(C)(C)[C@@H](O)CC[C@@]2(C)[C@@H]1COc1ccc2ccc(=O)oc2c1
inactive: BT-549 breast 72.7% | MDA-MB-435 melanoma 81.5% | SW-620 colon 99.4% | MCF7 breast 50.2% | HCT-116 colon 76.6% | HCC-2998 colon 92.3% | KM12 colon 70%
active: T-47D breast -12.4%

Cc1c(Cl)cccc1C(=O)Nc1nc2c(s1)CN(C(=O)c1ccc(C(F)(F)F)cc1)CC2
inactive: T-47D breast 60.9% | BT-549 breast 24.8% | SW-620 colon 18.6% | MCF7 breast 17.3% | HCC-2998 colon 28.4% | KM12 colon 18.9%
active: MDA-MB-435 melanoma -12.4% | HCT-116 colon 8.9%

COc1ccc2c(c1)c(-c1nc(-c3c[nH]c4ncccc34)cs1)cn2CCCN1CCOCC1
inactive: T-47D breast 31.7% | BT-549 breast 52.2% | MDA-MB-435 melanoma 47% | SW-620 colon 21.2% | MCF7 breast 13.3% | HCT-116 colon 25.3% | HCC-2998 colon 65.5% | KM12 colon 17%

Cc1ccc2nc(NC(=O)CSc3nc(-c4ccccc4)c(C#N)c4nnnn34)sc2c1
inactive: T-47D breast 100% | BT-549 breast 106% | MDA-MB-435 melanoma 105% | SW-620 colon 104% | MCF7 breast 95.7% | HCT-116 colon 99.1% | HCC-2998 colon 103% | KM12 colon 102%

Cc1ccc(-c2nc(N3CCNCC3)c3oc(-c4ccc(C)cc4)nc3n2)cc1
active: MDA-MB-435 melanoma -77.1% | SW-620 colon -69.3% | MCF7 breast -73.1% | HCT-116 colon -39.4% | KM12 colon -81.9%
inactive: T-47D breast 37.3% | BT-549 breast 83.4% | HCC-2998 colon 65.5%

CCN(CC)CCCN1C(=O)c2c(c(C)c3c(oc4ccc(OC)cc43)c2C)C1=O
inactive: T-47D breast 105% | BT-549 breast 119% | MDA-MB-435 melanoma 109% | SW-620 colon 97.9% | MCF7 breast 98.3% | HCT-116 colon 93.3% | HCC-2998 colon 105% | KM12 colon 104%

COc1cccc(C(=O)NNc2nc(Cl)nc(Cl)n2)c1
inactive: T-47D breast 91.6% | BT-549 breast 103% | MDA-MB-435 melanoma 105% | SW-620 colon 107% | MCF7 breast 82.8% | HCT-116 colon 108% | HCC-2998 colon 95.2% | KM12 colon 105%
